Reference: PubChem BioAssay (EPA / NIEHS)
Activity calls are given as the source filed them. How the source made its calls: active means hit-call score of the fitted dose curve at least 0.9, where 1 is the maximum; inactive means score below 0.9.

Read-out: Vascular cell adhesion molecule 1 (VCAM1), VCAM1 (gene 7412)
Assay: BSK_LPS_VCAM1: BioMAP Diversity Plus: LPS Assay for Vascular cell adhesion molecule 1 (VCAM1) Biomarker Activity (AID 2283086)
Conditions: primary human HUVEC with PBMC; actives raise or lower the signal
Procedure: BSK_LPS is a cell-based, multiplexed-readout assay that uses umbilical vein endothelium and peripheral blood mononuclear cells, a human vascular primary cell co-culture, with measurements taken at 24 hours after chemical dosing in a 96-well plate.BSK_LPS_VCAM1 is an assay component measured in the BSK_LPS assay. It measures VCAM-1 antibody related to regulation of gene expression using ELISA technology.Data from the assay component BSK_LPS_VCAM1 was analyzed into 1 assay endpoint. This assay endpoint, BSK_LPS_VCAM1, was analyzed with bidirectional fitting relative to DMSO as the negative control and baseline of activity. Using a type of binding reporter, gain or loss-of-signal activity can be used to understand changes in the signaling as they relate to the gene VCAM1. Furthermore, this assay endpoint can be referred to as a primary readout, because this assay has produced multiple assay endpoints where this one serves a signaling function. To generalize the intended target to other relatable targets, this assay endpoint is annotated to the cell adhesion molecules intended target family, where the subfamily is Immunoglobulin CAM.
The levels of cell surface (or secreted, indicated by the prefix "s") biomarker endpoints were measured by ELISA. Overt cytotoxicity to cells in confluent adherent cultures (all systems other than the BT system) was assessed by measuring total protein levels using sulforhodamine B (SRB) staining in parallel cultures at the time of biomarker measurements, indicated as SRB endpoints. For proliferation assays for adherent cell types, individual cell types are cultured at sub-confluence and relative cell numbers quantified by SRB staining at time points optimized for each system (48 h: 3C and CASM3C systems; 72 h: BT and HDF3CGF systems; 96 h: SAg system). SRB was performed by staining cells with 0.1% SRB after fixation with 10% TCA and reading wells at 560 nm.Viability and proliferation of PBMC (T cells) was quantified by Alamar Blue reduction for the SAg and BT systems. For PBMC viability (referred to as PBMC Cytotoxicity within the assay endpoint names), cells were plated (75,000/well in a 96-well plate) and then chemical samples added for 1 h before addition of activators, SEB and TSST-1 (20 ng/mL final concentration each). Cells were incubated for 90 h. Then, Alamar Blue (20 uL/well) (Invitrogen, Cat DAL1100) was added for 6 h, and the plates were read with a fluorescence microplate reader at 546/580 nm (excitation/emission). For PBMC proliferation, cells were plated and activated as above but incubated for only 16 h prior to addition of Alamar Blue. Plates were read after 6 h.

| SMILES | outcome | AC50 |
| --- | --- | --- |
| CCNc1cccc(C)c1 | inactive | – |
| CCCCCCCCCCO | inactive | – |
| CC(C)(C)c1cc(O)c(C(C)(C)C)cc1O | – | 8.05 µM (active) |
| O=c1[nH]cc(F)c(=O)[nH]1 | – | 20.4 µM (active) |
| COc1cc(C=O)ccc1O | inactive | – |
| Oc1ccc2c(c1)OC[C@@H](N1CCC(O)(c3ccc(F)cc3)CC1)[C@H]2O | inactive | – |
| Cc1c(C(=O)O)c(O)cc2c1C(=O)c1c(O)c([C@@H]3O[C@H](CO)[C@@H](O)[C@H](O)[C@H]3O)c(O)c(O)c1C2=O | inactive | – |
| CCCCCC(=O)O | inactive | – |
| NCCO | inactive | – |
| CCCCCCOCCO | inactive | – |
| Cc1ccc2ncccc2c1 | inactive | – |
| C[C@]12C=CC(=O)C=C1CC[C@@H]1[C@@H]2C(=O)C[C@@]2(C)[C@H]1CC[C@]2(O)C(=O)CO | inactive | – |
| CC1=C(/C=C/C(C)=C/C=C/C(C)=C/CO)C(C)(C)CCC1 | – | 30.5 µM (active) |
| Cc1cccc(C)c1O | inactive | – |
| Cc1cccc(Nc2cc(Cl)nc(SCC(=O)O)n2)c1C | inactive | – |
| C=CCc1ccc(O)c(OC)c1 | inactive | – |
| O=[N+]([O-])C(CO)(CO)CO | inactive | – |
| O=C(OCCCCCOC(=O)c1ccccc1)c1ccccc1 | inactive | – |
| CCCCN(CCCC)CCCC | inactive | – |
| CN1CCCC1=O | inactive | – |

| SMILES | outcome | AC50 |
| --- | --- | --- |
| Cc1cc(=O)[nH]c(=S)[nH]1 | inactive | – |
| CC1(C)CC(N=C=O)CC(C)(CN=C=O)C1 (stereo not given) | inactive | – |
| CCCCOC(=O)CCCCCCCCC(=O)OCCCC | inactive | – |
| Clc1cc(Cl)c(Cl)cc1Cl | inactive | – |
| CNC(=O)[C@H]1O[C@@H](n2cnc3c(NCc4cc(Cl)ccc4OCc4cc(C)no4)ncnc32)[C@H](O)[C@@H]1N | inactive | – |
| C[Si]1(C)O[Si](C)(C)O[Si](C)(C)O[Si](C)(C)O1 | inactive | – |
| OC[C@@H](O)[C@@H](O)[C@H](O)[C@H](O)CO | inactive | – |
| CCOC(=O)CCC(=O)OCC | inactive | – |
| O=C(O)Cc1ccccc1Nc1c(Cl)cccc1Cl | inactive | – |
| COc1ccc(C)cc1N | inactive | – |
| Cc1ccc(N(C)C)cc1 | inactive | – |
| CC(=O)Oc1ccccc1C(=O)O | inactive | – |
| Cc1ccc(C(C)C)c(O)c1 | inactive | – |
| NS(=O)(=O)c1cc2c(cc1Cl)NCNS2(=O)=O | inactive | – |
| Oc1ccc2ccccc2c1N=Nc1ccccc1 | inactive | – |
| COCCOCCOC | inactive | – |
| CCOC(=O)C(C)(C)Oc1ccc(Cl)cc1 | inactive | – |
| C1CCC(SSC2CCCCC2)CC1 | – | 20 µM (active) |
| FC(F)(F)C(F)(F)C(F)(F)C(F)(F)C(F)(F)C(F)(F)CCI | inactive | – |
| Cc1nc(C)nc(N2C[C@@H](C)N(c3ccnc([C@@H](C)O)n3)[C@@H](C)C2)n1 | inactive | – |
